BH1578 lux ind: induces V. cholerae light production without autoinducers; activation, % at 18.7 µM; AID 588436; V. cholerae BH1578 lux reporter, luminescence, 6 h; hit rate 0.16% among 350,000; in the data active means activation mostly above about 9.7%, no sharp cut-off
Mtb FBA inh: Mtb fructose-bisphosphate aldolase inhibition | inhibition, % at 1 µM | purified M. tuberculosis FBA, fluorescence read-out | hit rate 2.3% among 360,000 | P9WQA3 | AID 588726; in the data active means inhibition above about 27%
Target sequence (P9WQA3 whole entry, looked up): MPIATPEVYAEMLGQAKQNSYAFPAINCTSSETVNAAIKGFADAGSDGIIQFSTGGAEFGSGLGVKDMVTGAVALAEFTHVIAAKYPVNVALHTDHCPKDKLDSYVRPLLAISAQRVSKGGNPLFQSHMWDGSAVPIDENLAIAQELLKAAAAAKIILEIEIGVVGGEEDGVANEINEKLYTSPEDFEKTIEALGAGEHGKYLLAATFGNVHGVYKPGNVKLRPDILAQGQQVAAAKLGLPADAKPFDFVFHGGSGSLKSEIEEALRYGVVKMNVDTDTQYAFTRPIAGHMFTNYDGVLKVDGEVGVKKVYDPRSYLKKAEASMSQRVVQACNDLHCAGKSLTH
GDH-TPI counter: counter-screen for M. tuberculosis FBA inhibitors: GDH-TPI coupled enzymes; hit rate 1.2% among 360,000; inhibition, % at 4.8 µM; GDH-TPI coupled enzyme counterscreen, NADH absorbance; in the data active means inhibition above about 30%
Mtb BioA inh: inhibitors of Mycobacterium tuberculosis BioA enzyme; purified M. tuberculosis BioA enzyme, plate reader; inhibition, % at 9.99 µM; hit rate 0.096% among 360,000; in the data active means inhibition above about 40%
Large screens that a line does not name were inactive. Hits are enriched below; roughly 3% of the tested compounds scored in any of these assays.

Oc1ccc(C=NC2CCCCC2)cc1	GDH-TPI counter 37
CSc1nncc(-c2ccc(F)c(F)c2)n1	none
Cn1c(=O)c2cc(NC(=O)NCCc3ccccc3)ccc2n1Cc1cccc(C(F)(F)F)c1	Mtb FBA inh 130.2
Cc1ccc2c(c1)CC1(CN2C)C(=O)OC2(CCCCC2)OC1=O	BH1578 lux ind 17
COc1ccc(-n2nc(N)c(C(N)=O)n2)cc1	Mtb FBA inh active (no result: Mtb BioA inh)
CNc1cncc(-c2cccc(OC)c2F)n1	Mtb FBA inh active
CCC(C)OC(=O)c1c(N)n(Cc2cccs2)c2nc3ccccc3nc12 (configuration not stated)	Mtb FBA inh 137 (no result: BH1578 lux ind)
C=CCn1c(N)c(C(=O)N2CCOCC2)sc1=S	none (no result: Mtb BioA inh)
COc1ccc(Cc2nnc(SCC(=O)N(C)CC(=O)Nc3ccc(C)cc3)o2)cc1	BH1578 lux ind 28.5 (no result: Mtb BioA inh)
COc1cc(C(=O)NN=Cc2ccc(N(CCCl)CCCl)cc2)cc(OC)c1OC	GDH-TPI counter 61
Cc1nc(N(C)C)c2sc(=S)n(-c3ccccc3)c2n1	none
CN(C)/C=N/c1sc2c(c1C#N)CC(C)(C)NC2(C)C	GDH-TPI counter 36
Cc1ccc(S(=O)(=O)N[C@@H]2CC[C@H](CC(=O)N3CCC(Cc4ccccc4)CC3)O[C@H]2CO)cc1	none (no result: BH1578 lux ind, Mtb FBA inh, GDH-TPI counter)
COc1ccc(NC(=O)N[C@H]2CC[C@H](CC(=O)NC3CCCCC3)O[C@@H]2CO)cc1	none (no result: BH1578 lux ind, Mtb FBA inh, GDH-TPI counter)
COc1ccc(-c2coc3cc(O[C@@H]4O[C@H](CO)[C@@H](O)[C@H](O)[C@H]4O)c(OC)cc3c2=O)cc1	none
COc1ccc(CN(C)C[C@@H]2Oc3c(NS(C)(=O)=O)cccc3C(=O)N([C@@H](C)CO)C[C@H]2C)cc1	none (no result: BH1578 lux ind, Mtb FBA inh, GDH-TPI counter)
CNC[C@@H]1Oc2ccc(NS(=O)(=O)c3ccc(C)cc3)cc2C(=O)N([C@@H](C)CO)C[C@H]1C	none (no result: BH1578 lux ind, Mtb FBA inh, GDH-TPI counter)
C/C(=N\Nc1cc(C)nc(-c2ccccc2O)n1)c1ccccc1	none (no result: Mtb BioA inh)
N#C/C(=C(/O)COc1ccccc1)c1nc2ccccc2s1	none
Cc1ccccc1S(=O)(=O)N1CC[C@@H]2[C@H]1c1cc(-c3cccc(C#N)c3)ccc1N(C)[C@H]2CO	none (no result: BH1578 lux ind, Mtb FBA inh, GDH-TPI counter)
O=C(O)CCNC(=O)/C(=C\C=C\c1ccccc1)NC(=O)c1ccccc1	GDH-TPI counter 53.1
CCCCC(=O)Nc1ccc(Cl)cn1	none
CC(=O)N(C)C[C@@H]1Oc2cc(C#CC3CC3)ccc2S(=O)(=O)N([C@H](C)CO)C[C@@H]1C	none (no result: BH1578 lux ind, Mtb FBA inh, GDH-TPI counter)
CC(C)CC#Cc1cnc2c(c1)C(=O)N([C@H](C)CO)C[C@@H](C)[C@H](CN(C)C(=O)Cc1ccncc1)O2	none (no result: BH1578 lux ind, Mtb FBA inh, GDH-TPI counter)
O=C(Nc1ccc2nc(-c3cccs3)c(-c3cccs3)nc2c1)NC1CC1	GDH-TPI counter 32.1
Cc1ccc2c(c1)c1cccc3c1n2CCN3CCC(N)=O	Mtb FBA inh 49.0 (no result: Mtb BioA inh)
Cc1noc(C)c1NC(=O)Nc1cccc2c1O[C@@H](CN(C)Cc1ccc(-c3ccccc3)cc1)[C@H](C)CN([C@@H](C)CO)C2=O	none (no result: BH1578 lux ind, Mtb FBA inh, GDH-TPI counter)
COc1ccccc1-c1c(C(F)(F)F)oc2c(CN(C)C)c(O)ccc2c1=O	none
O=C(C[C@@H]1C[C@H]2c3cc(NC(=O)c4cccnc4)ccc3O[C@H]2[C@H](CO)O1)NCC(F)(F)F	none (no result: BH1578 lux ind, Mtb FBA inh, GDH-TPI counter)
COc1ccc(NC(=O)Nc2ccc3c(c2)C(=O)N([C@H](C)CO)C[C@@H](C)[C@@H](CN(C)S(=O)(=O)c2ccc(Cl)cc2)O3)cc1	none (no result: BH1578 lux ind, Mtb FBA inh, GDH-TPI counter)
Cc1ccc(-c2cc(-c3ccccc3)[nH]c(=S)c2C#N)cc1	none
Cc1cc(C)c(NC(=O)C2CCCN(S(=O)(=O)c3c(C)noc3/C=C/N(C)C)C2)c(C)c1 (configuration not stated)	GDH-TPI counter 34.2
Nc1cccc(-c2nc3ccccc3[nH]2)c1	Mtb FBA inh 136
O=C(N/N=C/c1ccc(N2CCOCC2)cc1)c1ccccn1	GDH-TPI counter 67 (no result: Mtb BioA inh)
O=C(CC(=O)N/N=C\c1c(Cl)cccc1Cl)NCc1ccccc1	BH1578 lux ind 5.6
Cc1ccccc1Nc1ccc([N+](=O)[O-])cn1	none
C[C@@H]1CN([C@@H](C)CO)C(=O)c2cc(NC(=O)c3ccncc3)ccc2O[C@@H](C)CCCCO[C@H]1CN(C)C(=O)CCCN(C)C	none (no result: BH1578 lux ind, Mtb FBA inh, GDH-TPI counter)
C[C@@H]1CN([C@H](C)CO)C(=O)c2cccc(NC(=O)Nc3ccc(F)cc3)c2O[C@H]1CN(C)C(=O)Nc1ccccc1	none (no result: BH1578 lux ind, Mtb FBA inh, GDH-TPI counter)
COc1ccccc1C(=O)Oc1ccc2ccc(=O)oc2c1	Mtb FBA inh 117
CCN(CC)S(=O)(=O)c1ccc(OC)c(NC(=O)/C=C/c2ccco2)c1	GDH-TPI counter 35.0
N#CC1(NC(=O)COC(=O)c2nccnc2N)CCCCC1	Mtb FBA inh 164.8
COc1ccc(/C=C2\SC(=O)N(CC(=O)NC3C=CS(=O)(=O)C3)C2=O)cc1 (configuration not stated)	GDH-TPI counter 48
C[C@H](CO)N1C[C@H](C)[C@H](CN(C)Cc2ccncc2)Oc2ncc(C#Cc3ccncc3)cc2C1=O	none (no result: BH1578 lux ind, Mtb FBA inh, GDH-TPI counter)
Cc1c(CC(=O)NCCCC(=O)O)c(=O)oc2cc3c(cc12)CCC(C)(C)O3	Mtb FBA inh active
O=C(Cc1c(F)cccc1Cl)c1ccc(O)cc1O	GDH-TPI counter 34
COC(=O)C[C@H]1CC[C@H]2[C@H](COc3ccc(NC(=O)c4ccccc4)cc3C(=O)N2C)O1	none (no result: BH1578 lux ind, Mtb FBA inh, GDH-TPI counter)
C=CCNc1sc(C(=O)C2CC2)c(N)c1C#N	GDH-TPI counter 39.8
Cc1ccc(NC(=O)CN2C(=O)N/C(=C/c3ccc(C)s3)C2=O)cc1	GDH-TPI counter 32.1
Cc1cc(NCc2ccco2)nc2cc(O)ccc12	Mtb FBA inh 124.3 (no result: BH1578 lux ind)
CNC[C@H]1Oc2ccc(NC(=O)NC3CCCCC3)cc2CC(=O)N([C@H](C)CO)C[C@H]1C	none (no result: BH1578 lux ind, Mtb FBA inh, GDH-TPI counter)
COc1cccc(-c2nnc(NC(=O)c3ccc(Cl)s3)o2)c1	GDH-TPI counter 40.9
C=CCn1c2ccccc2c(=O)c2cc(C#CC[C@@H](C)O)ccc21	Mtb FBA inh active
CCCN1C[C@H](C)[C@@H](OC)CN(C)C(=O)c2ccc(NC(=O)C3CC3)cc2OC[C@H]1C	none (no result: BH1578 lux ind, Mtb FBA inh, GDH-TPI counter)
O=C(C[C@H]1C=C[C@@H](NC(=O)c2cccc(F)c2)[C@@H](CO)O1)NCCN1CCCC1	none (no result: BH1578 lux ind, Mtb FBA inh, GDH-TPI counter)
Cc1cc(NC(=O)COC(=O)c2nccnc2N)n(-c2ccccc2)n1	Mtb FBA inh 128.9
CCNS(=O)(=O)c1ccc2nc(NC(=O)c3cccnc3)sc2c1	GDH-TPI counter 70.3
COc1cccc2c(=O)c3c(cnn3C)n(C)c12	Mtb FBA inh active
CCc1cc(C(=O)COc2ccccc2F)c(O)cc1O	GDH-TPI counter 38
C[C@@H]1CCCCO[C@@H](CN(C)S(=O)(=O)c2cccs2)[C@H](C)CN([C@@H](C)CO)C(=O)c2cc(NS(=O)(=O)c3cccs3)ccc2O1	none (no result: BH1578 lux ind, Mtb FBA inh, GDH-TPI counter)
CO[C@H]1CN(C)C(=O)c2cc(NS(=O)(=O)c3ccccc3)ccc2OC[C@@H](C)N(Cc2cccnc2)C[C@@H]1C	none (no result: BH1578 lux ind, Mtb FBA inh, GDH-TPI counter)
CCCn1c(/C=C/c2ccccc2)nc2ccccc21	Mtb FBA inh 52.5, GDH-TPI counter 38.1
O=C(Nc1ccc(/C=C/c2nc3ccccc3o2)cc1)c1cccc(C(F)(F)F)c1	GDH-TPI counter 36

From PubChem BioAssay
